# Data reported in article PMC7862700, “An all-to-all approach to the identification of sequence-specific readers for epigenetic DNA modifications on cytosine”.
# Experiments:
# Test in all cases: DAPPL (digital affinity profiling via proximity ligation, sequencing); 10 mM Tris-HCl pH 7.5, 50 mM NaCl, 1 mM DTT, 4% glycerol, room temperature, 30 min; GST-TFs on glutathione beads, 16-mer random dsDNA library, 0.1% formaldehyde crosslink after washing; high values mean tight binding
# [1] = biological target: ELF1 (Homo sapiens, UniProt P32519 1-619); details: protein: recombinant; tags: N-terminal GST; dsDNA, one strand shown
# Outline: (§1)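 Yeast served to express human transcription factors as GST fusions, which were then captured on glutathione beads and labelled with DNA barcodes. Pooled with a tag-only sample, they were incubated with 200 nmole of a 16-mer random double-stranded DNA library for 30 min at room temperature in Tris/NaCl/DTT/glycerol buffer, washed, crosslinked with 0.1% formaldehyde, ligated by proximity, amplified by PCR and sequenced. Dividing each hexamer's read frequency for a factor by its frequency for the tag-only sample gives the binding signal.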
# [2] = biological target: T1, ELK3 (Homo sapiens, UniProt P41970 1-407); details: protein: recombinant; tags: N-terminal GST; dsDNA, one strand shown
# T1 sequence: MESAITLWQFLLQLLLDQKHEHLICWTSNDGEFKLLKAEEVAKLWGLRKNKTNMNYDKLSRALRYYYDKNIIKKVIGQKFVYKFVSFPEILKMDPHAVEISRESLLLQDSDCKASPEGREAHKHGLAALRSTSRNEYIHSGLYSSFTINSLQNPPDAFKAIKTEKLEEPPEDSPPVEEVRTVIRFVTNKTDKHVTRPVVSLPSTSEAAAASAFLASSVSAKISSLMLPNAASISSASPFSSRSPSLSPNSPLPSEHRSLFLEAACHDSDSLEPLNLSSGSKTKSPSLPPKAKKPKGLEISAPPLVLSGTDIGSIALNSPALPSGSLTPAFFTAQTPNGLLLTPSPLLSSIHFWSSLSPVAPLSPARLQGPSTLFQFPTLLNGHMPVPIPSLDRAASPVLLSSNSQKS
# Outline: as §1
# [3] = biological target: HSF1 (Homo sapiens, UniProt Q00613 1-529); details: protein: recombinant; tags: N-terminal GST; chain copies: 3; dsDNA, one strand shown
# Outline: as §1
# [4] = biological target: T2, ELK4 (Homo sapiens, UniProt P28324-2 1-405); details: protein: recombinant; tags: N-terminal GST; dsDNA, one strand shown
# T2 sequence: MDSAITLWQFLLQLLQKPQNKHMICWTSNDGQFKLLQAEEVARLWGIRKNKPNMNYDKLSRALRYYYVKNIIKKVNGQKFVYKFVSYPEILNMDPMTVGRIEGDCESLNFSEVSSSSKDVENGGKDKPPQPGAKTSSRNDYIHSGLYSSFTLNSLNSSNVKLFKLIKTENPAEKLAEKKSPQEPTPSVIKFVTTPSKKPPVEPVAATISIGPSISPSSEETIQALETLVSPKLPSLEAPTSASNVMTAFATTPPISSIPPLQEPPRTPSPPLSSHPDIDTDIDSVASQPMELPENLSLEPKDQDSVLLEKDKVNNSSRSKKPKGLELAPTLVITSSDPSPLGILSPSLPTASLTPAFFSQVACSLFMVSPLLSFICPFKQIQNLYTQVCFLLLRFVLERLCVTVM
# Outline: as §1
# [5] = biological target: T3, ELF3 (Homo sapiens, UniProt P78545 1-371); details: protein: recombinant; tags: N-terminal GST; dsDNA, one strand shown
# T3 sequence: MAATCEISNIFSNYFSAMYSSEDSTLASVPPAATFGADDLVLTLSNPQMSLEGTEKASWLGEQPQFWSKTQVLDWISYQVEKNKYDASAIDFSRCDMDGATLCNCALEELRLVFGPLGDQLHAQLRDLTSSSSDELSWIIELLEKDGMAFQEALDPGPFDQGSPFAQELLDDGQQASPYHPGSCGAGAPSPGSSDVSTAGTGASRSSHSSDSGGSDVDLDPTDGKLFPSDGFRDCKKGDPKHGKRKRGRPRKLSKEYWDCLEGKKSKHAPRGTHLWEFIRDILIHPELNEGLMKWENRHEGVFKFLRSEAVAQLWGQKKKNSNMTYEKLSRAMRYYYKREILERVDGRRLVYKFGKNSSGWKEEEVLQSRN
# Outline: as §1
# [6] = biological target: CRX (Homo sapiens, UniProt O43186 1-299); details: protein: recombinant; tags: N-terminal GST; dsDNA, one strand shown
# Outline: as §1
# [7] = biological target: T4, ERF (Homo sapiens, UniProt P50548 1-548); details: protein: recombinant; tags: N-terminal GST; dsDNA, one strand shown
# T4 sequence: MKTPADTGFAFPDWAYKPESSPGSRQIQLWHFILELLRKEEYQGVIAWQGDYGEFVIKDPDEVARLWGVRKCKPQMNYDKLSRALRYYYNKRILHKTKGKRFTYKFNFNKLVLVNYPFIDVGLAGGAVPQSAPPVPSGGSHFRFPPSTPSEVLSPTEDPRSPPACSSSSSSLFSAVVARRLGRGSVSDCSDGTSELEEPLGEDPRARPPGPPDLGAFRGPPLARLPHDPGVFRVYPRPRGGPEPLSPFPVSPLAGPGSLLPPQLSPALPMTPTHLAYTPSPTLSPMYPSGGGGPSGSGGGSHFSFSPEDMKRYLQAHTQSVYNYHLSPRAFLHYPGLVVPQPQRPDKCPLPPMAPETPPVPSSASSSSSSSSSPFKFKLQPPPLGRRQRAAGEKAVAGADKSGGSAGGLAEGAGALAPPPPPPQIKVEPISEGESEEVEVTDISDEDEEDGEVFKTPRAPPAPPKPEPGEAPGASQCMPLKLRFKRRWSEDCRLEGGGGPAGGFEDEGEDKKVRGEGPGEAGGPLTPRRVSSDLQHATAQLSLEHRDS
# Outline: as §1
# [8] = biological target: T5, ETV3L (Homo sapiens, UniProt Q6ZN32 1-361); details: protein: recombinant; tags: N-terminal GST; dsDNA, one strand shown
# T5 sequence: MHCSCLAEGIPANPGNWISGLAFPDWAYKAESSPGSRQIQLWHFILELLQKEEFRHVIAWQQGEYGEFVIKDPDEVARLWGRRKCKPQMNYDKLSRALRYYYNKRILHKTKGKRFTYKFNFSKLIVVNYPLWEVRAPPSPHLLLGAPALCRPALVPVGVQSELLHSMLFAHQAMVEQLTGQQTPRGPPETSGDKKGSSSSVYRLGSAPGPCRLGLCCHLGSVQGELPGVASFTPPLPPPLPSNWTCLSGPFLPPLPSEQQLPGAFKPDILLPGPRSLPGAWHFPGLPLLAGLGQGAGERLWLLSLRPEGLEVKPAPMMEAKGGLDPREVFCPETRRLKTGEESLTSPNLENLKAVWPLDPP
# Outline: as §1
# [9] = biological target: T6, ETV7 (Homo sapiens, UniProt Q9Y603 1-341); details: protein: recombinant; tags: N-terminal GST; dsDNA, one strand shown
# T6 sequence: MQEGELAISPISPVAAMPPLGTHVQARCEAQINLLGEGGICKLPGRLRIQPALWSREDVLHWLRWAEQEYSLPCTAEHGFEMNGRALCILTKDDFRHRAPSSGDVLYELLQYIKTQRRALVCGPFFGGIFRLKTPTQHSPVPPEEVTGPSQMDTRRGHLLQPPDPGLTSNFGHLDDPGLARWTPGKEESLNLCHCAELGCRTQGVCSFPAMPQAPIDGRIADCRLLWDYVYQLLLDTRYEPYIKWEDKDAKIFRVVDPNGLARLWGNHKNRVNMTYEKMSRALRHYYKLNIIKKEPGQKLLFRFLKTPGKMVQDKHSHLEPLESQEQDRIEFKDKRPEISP
# Outline: as §1
# [10] = biological target: ELF4 (Homo sapiens, UniProt Q99607 1-663); details: protein: recombinant; tags: N-terminal GST; dsDNA, one strand shown
# Outline: as §1
# [11] = biological target: T7, ETV2 (Homo sapiens, UniProt O00321 1-342); details: protein: recombinant; tags: N-terminal GST; dsDNA, one strand shown
# T7 sequence: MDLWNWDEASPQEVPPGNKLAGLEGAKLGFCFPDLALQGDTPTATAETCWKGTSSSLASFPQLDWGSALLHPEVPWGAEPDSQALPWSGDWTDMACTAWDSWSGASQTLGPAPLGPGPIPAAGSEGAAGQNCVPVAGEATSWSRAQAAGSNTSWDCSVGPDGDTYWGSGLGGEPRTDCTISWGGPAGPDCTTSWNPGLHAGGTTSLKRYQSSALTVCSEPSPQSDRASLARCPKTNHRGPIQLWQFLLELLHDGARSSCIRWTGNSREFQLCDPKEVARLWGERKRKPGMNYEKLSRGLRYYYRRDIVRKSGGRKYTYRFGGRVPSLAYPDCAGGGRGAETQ
# Outline: as §1
# [12] = biological target: ETV6 (Homo sapiens, UniProt P41212 1-452); details: protein: recombinant; tags: N-terminal GST; dsDNA, one strand shown
# Outline: as §1
# [13] = biological target: T8, SPIC (Homo sapiens, UniProt Q8N5J4 1-248); details: protein: recombinant; tags: N-terminal GST; dsDNA, one strand shown
# T8 sequence: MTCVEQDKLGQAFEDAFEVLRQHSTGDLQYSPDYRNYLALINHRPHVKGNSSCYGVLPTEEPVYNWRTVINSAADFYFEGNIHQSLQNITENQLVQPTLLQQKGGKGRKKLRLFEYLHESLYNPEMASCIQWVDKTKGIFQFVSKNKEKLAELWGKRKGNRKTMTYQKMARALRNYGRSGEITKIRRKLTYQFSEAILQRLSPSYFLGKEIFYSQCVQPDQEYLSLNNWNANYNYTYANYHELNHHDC
# Outline: as §1
# [14] = biological target: SPI1 (Homo sapiens, UniProt P17947 1-270); details: protein: recombinant; tags: N-terminal GST; dsDNA, one strand shown
# Outline: as §1
# HSF1, sequence (Q00613 whole entry): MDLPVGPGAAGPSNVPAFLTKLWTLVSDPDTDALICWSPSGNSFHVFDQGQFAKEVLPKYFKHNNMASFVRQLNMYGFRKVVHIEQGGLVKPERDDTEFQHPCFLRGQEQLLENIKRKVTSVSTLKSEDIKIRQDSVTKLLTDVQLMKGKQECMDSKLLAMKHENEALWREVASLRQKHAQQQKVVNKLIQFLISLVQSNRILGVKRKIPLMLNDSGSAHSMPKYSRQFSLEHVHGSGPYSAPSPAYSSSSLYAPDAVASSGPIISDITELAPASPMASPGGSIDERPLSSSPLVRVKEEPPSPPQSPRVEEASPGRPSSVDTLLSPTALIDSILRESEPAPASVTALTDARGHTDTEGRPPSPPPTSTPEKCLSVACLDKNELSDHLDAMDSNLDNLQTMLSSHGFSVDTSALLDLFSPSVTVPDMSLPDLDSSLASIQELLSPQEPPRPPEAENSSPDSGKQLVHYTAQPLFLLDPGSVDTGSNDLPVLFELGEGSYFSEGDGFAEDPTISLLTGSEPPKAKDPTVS
# CRX, sequence (O43186 whole entry): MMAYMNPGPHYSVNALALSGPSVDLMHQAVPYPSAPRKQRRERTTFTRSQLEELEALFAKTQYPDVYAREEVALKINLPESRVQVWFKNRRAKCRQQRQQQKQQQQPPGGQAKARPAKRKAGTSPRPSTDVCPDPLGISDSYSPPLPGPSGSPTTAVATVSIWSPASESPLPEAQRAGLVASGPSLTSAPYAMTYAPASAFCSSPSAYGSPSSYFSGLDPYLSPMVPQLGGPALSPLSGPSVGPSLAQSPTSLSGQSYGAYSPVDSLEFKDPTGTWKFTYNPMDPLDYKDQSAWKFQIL
# ELF1, sequence (P32519 whole entry, the tested form may be a part): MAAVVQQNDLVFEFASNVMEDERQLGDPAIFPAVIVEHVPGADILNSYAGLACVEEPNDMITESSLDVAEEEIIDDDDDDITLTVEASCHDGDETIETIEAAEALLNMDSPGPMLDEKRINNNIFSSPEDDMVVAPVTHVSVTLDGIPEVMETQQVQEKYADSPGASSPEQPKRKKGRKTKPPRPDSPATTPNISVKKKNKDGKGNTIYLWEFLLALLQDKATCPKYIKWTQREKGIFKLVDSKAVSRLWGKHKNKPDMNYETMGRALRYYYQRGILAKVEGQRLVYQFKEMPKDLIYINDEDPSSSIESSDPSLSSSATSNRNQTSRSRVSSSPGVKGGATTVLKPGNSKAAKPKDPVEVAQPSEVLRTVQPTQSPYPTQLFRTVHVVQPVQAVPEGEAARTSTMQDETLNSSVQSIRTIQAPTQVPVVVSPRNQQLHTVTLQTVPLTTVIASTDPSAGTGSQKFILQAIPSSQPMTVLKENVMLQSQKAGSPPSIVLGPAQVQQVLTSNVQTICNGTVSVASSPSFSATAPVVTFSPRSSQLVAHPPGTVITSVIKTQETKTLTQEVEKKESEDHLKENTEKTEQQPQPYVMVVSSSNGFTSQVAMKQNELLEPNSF
# ELF4, sequence (Q99607 whole entry): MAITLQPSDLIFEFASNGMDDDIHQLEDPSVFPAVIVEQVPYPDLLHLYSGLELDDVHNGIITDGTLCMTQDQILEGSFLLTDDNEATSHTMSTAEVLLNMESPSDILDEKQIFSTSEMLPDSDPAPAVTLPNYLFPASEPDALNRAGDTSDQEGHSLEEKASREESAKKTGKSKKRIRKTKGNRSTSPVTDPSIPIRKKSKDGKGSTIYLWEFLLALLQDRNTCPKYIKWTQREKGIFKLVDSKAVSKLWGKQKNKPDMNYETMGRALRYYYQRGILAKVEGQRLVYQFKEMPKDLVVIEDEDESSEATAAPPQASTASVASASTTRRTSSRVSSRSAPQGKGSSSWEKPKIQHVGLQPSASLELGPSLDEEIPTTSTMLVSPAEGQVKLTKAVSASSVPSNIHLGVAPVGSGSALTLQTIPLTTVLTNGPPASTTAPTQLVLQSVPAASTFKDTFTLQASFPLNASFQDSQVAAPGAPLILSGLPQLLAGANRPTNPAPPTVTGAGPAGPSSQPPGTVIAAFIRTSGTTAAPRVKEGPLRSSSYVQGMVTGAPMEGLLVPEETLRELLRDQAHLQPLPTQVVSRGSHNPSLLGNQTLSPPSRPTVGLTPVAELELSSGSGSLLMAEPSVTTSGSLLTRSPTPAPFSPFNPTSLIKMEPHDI
# ETV6, sequence (P41212 whole entry): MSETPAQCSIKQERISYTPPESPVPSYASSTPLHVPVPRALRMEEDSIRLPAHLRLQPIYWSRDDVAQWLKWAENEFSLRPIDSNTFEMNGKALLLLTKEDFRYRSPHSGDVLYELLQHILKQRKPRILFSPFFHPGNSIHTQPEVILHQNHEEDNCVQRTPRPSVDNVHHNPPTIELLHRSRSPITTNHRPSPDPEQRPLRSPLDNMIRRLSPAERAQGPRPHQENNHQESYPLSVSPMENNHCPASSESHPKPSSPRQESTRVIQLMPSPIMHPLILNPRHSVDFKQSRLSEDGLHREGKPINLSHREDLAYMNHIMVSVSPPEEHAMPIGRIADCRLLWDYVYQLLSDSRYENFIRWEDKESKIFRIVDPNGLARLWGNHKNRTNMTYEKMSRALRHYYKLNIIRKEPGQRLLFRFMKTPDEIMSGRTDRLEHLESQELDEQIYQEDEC
sequence,measurement,setting,value
GATCAT,binding signal,[1],"1.01 fold enrichment (6-mer frequency, TF over GST control)"
same,binding signal,[2],"1.1 fold enrichment (6-mer frequency, TF over GST control)"
same,binding signal,[3],"1.3 fold enrichment (6-mer frequency, TF over GST control)"
same,binding signal,[4],"1.07 fold enrichment (6-mer frequency, TF over GST control)"
same,binding signal,[5],"1.05 fold enrichment (6-mer frequency, TF over GST control)"
same,binding signal,[6],"1.48 fold enrichment (6-mer frequency, TF over GST control)"
same,binding signal,[7],"1.09 fold enrichment (6-mer frequency, TF over GST control)"
same,binding signal,[8],"1 fold enrichment (6-mer frequency, TF over GST control)"
same,binding signal,[9],"1.04 fold enrichment (6-mer frequency, TF over GST control)"
ATCGCG,binding signal,[3],"1.09 fold enrichment (6-mer frequency, TF over GST control)"
same,binding signal,[10],"1 fold enrichment (6-mer frequency, TF over GST control)"
same,binding signal,[4],"1 fold enrichment (6-mer frequency, TF over GST control)"
same,binding signal,[9],"1.05 fold enrichment (6-mer frequency, TF over GST control)"
AGAAGA,binding signal,[3],"1.68 fold enrichment (6-mer frequency, TF over GST control)"
same,binding signal,[4],"1.05 fold enrichment (6-mer frequency, TF over GST control)"
same,binding signal,[5],"1.03 fold enrichment (6-mer frequency, TF over GST control)"
same,binding signal,[6],"1.14 fold enrichment (6-mer frequency, TF over GST control)"
same,binding signal,[9],"1.01 fold enrichment (6-mer frequency, TF over GST control)"
GAATGA,binding signal,[1],"1 fold enrichment (6-mer frequency, TF over GST control)"
same,binding signal,[2],"1.02 fold enrichment (6-mer frequency, TF over GST control)"
same,binding signal,[3],"1.15 fold enrichment (6-mer frequency, TF over GST control)"
same,binding signal,[10],"1 fold enrichment (6-mer frequency, TF over GST control)"
same,binding signal,[11],"1.11 fold enrichment (6-mer frequency, TF over GST control)"
same,binding signal,[5],"1.07 fold enrichment (6-mer frequency, TF over GST control)"
same,binding signal,[12],"1.02 fold enrichment (6-mer frequency, TF over GST control)"
TCGAAG,binding signal,[3],"1.57 fold enrichment (6-mer frequency, TF over GST control)"
same,binding signal,[13],"1.02 fold enrichment (6-mer frequency, TF over GST control)"
same,binding signal,[6],"1.09 fold enrichment (6-mer frequency, TF over GST control)"
TCGAAA,binding signal,[14],"1.02 fold enrichment (6-mer frequency, TF over GST control)"
same,binding signal,[3],"2.08 fold enrichment (6-mer frequency, TF over GST control)"
same,binding signal,[13],"1.06 fold enrichment (6-mer frequency, TF over GST control)"
same,binding signal,[6],"1.16 fold enrichment (6-mer frequency, TF over GST control)"
same,binding signal,[7],"1.01 fold enrichment (6-mer frequency, TF over GST control)"
same,binding signal,[9],"1.05 fold enrichment (6-mer frequency, TF over GST control)"
